According to PubChem BioAssay (NCI):
Compounds without any hit were thinned out: in the full panel of roughly 79,000, 15% have a hit. Rule as the data show it: active = growth inhibition above about 70%; inactive = the rest. *1 amine or outer side, *2 acyl side, *3 side chain or, on linkers, in order; H or OH if unused. Where a SMILES comes first, the peptide text is derived from it. Bridges are numbered along the chain shown (N, C = ends). Roman numbers before positions name the chains, in order. [ ]: non-standard residue; d: D form. Actinocin(9to1) = Cc1c2oc3c(C)ccc(C(=O)[*:1])c3nc-2c(C(=O)[*:2])c(N)c1=O; NMeT = CN[CH](C(=O)O)[CH](C)O; Sar = CNCC(=O)O

What was measured:
[1] = NCI Yeast Anticancer Drug Screen. Data for the rad50 strain (AID 155);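 also: 0% = growth of vehicle-only cultures of the same strain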; conditions: S. cerevisiae rad50 strain growth inhibition; at 50.0 µM; stronger effect = higher value
How it was run: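 Compounds were tested on a yeast strain with an engineered DNA damage repair alteration; the reported value is growth inhibition normalised to vehicle treatment.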

[2] = NCI Yeast Anticancer Drug Screen. Data for the mec2-1 strain (AID 157); conditions: S. cerevisiae mec2-1 strain, at 50.0 µM, stronger effect = higher value
How it was run: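 mec2-1 yeast strain, carrying an alteration in DNA damage repair or cell cycle control, was exposed to compounds; growth inhibition was measured relative to vehicle-treated controls.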

[3] = NCI Yeast Anticancer Drug Screen. Data for the sgs1 mgt1 strain (AID 161);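 also: 0% = growth of cultures given vehicle only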; conditions: S. cerevisiae sgs1 mgt1 strain, at 50.0 µM, stronger effect = higher value
How it was run: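 Compounds are added to genetically altered yeast, and growth is compared with cultures given vehicle alone to give percent inhibition.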

[4] = NCI Yeast Anticancer Drug Screen. Data for the cln2 rad14 strain (AID 165);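 also: 0% = growth equal to vehicle treated cultures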; conditions: S. cerevisiae cln2 rad14 strain, at 50.0 µM, stronger effect = higher value
How it was run: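 Yeast carrying cln2 and rad14 alterations (cell cycle control and DNA damage repair) were exposed to compounds. Growth inhibition was measured against vehicle-treated controls.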

[5] = NCI Yeast Anticancer Drug Screen. Data for the bub3 strain (AID 167); conditions: S. cerevisiae bub3 mutant strain, at 50.0 µM, stronger effect = higher value
How it was run: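 Growth of a checkpoint-deficient yeast mutant is measured after compound exposure. Values represent inhibition relative to vehicle.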

[6] = NCI Yeast Anticancer Drug Screen. Data for the mlh1 rad18 strain (AID 175); conditions: S. cerevisiae mlh1 rad18 strain growth inhibition; at 50.0 µM; stronger effect = higher value
How it was run: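 Growth inhibition of the yeast strain was measured after compound exposure and expressed relative to vehicle-treated controls. The strain carries defined defects in DNA damage repair.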

Measured: growth inhibition

[O-][N+]1(CC[N+]2([O-])CCCCC2)CCCCC1
inactive: [1] -16.8% | [2] -4.9% | [3] 1.7% | [4] -37.3% | [5] -0.65% | [6] 15.8%

O=c1oc2ccccc2c(O)c1Cc1cccc(Cc2c(O)c3ccccc3oc2=O)c1
inactive: [1] 11.9% | [2] 5.05% | [3] 4.9% | [4] 9.3% | [5] -11.3% | [6] 5%

CC1=Nc2ccccc2S/C1=C(/C)NN
inactive: [1] 21.4% | [2] 8.55% | [3] 0.2% | [4] 15.6% | [5] 1.8% | [6] 0.9%

COC(=O)/C(=C\c1ccccc1[N+](=O)[O-])c1ccc2c(c1)OCO2
inactive: [1] 23.6% | [2] -10.1% | [3] 3.2% | [4] -38.5% | [5] 9.6% | [6] 14.4%

Cc1cccc(C)c1NC(=O)N(Cc1ccccc1)Cc1ccccc1
inactive: [1] 1.65% | [2] 15.2% | [3] 20.6% | [4] -2% | [5] 36.7% | [6] 30.6%

CC1=CC(=O)C(C(O)(C(F)(F)F)C(F)(F)F)C(C)(C)C1 (stereo not given)
inactive: [1] -37.1% | [2] -38% | [3] -5.45% | [4] -23.8% | [5] -4.95% | [6] -6.9%

N#CC(C(=O)O)=C1CCCCCC1
inactive: [1] 2.4% | [2] -1% | [3] 3.7% | [4] -1.8% | [5] 5.5% | [6] -0.8%

OC(CNc1ncccn1)(Cc1ccccc1)Cc1ccccc1
inactive: [1] 9% | [2] -5.2% | [3] 2.45% | [4] 19.1% | [5] 12% | [6] 21.2%

CC1=C(C(=O)Nc2ccc(Cl)c(C(=O)OC(C)C)c2)SCCO1
inactive: [1] 44.9% | [2] 7.35% | [3] 5.15% | [4] 4.05% | [5] 25.4% | [6] 0.45%

CCOC(=O)CCC1CCCCC1
inactive: [1] -1.1% | [2] -8.15% | [3] -19.4% | [4] 0.65% | [5] -3.2% | [6] 8.15%

CCCC(=O)c1ccc(O)cc1
inactive: [1] 4.65% | [2] 3.45% | [3] -6.2% | [4] -12.6% | [5] 4.05% | [6] 0.2%

Nc1cc(CO)cc(Nc2c3ccccc3nc3ccccc23)c1
inactive: [1] 26.8% | [2] 7.35% | [3] -30.8% | [4] -6.95% | [5] 0.65% | [6] 48.5%

Cc1c2oc3c(C)ccc(C(=O)NC4C(=O)NC(C(C)C)C(=O)N5CCCC5C(=O)N(C)CC(=O)N(C)C(C(C)O)C(=O)OC4C)c3nc-2c(C(=O)NC2C(=O)NC(C(C)C)C(=O)N3CCCC3C(=O)N(C)CC(=O)N(C)C(C(C)O)C(=O)OC2C)c(N)c1=O (stereo not given) (I: TVP[Sar][NMeT] / II: TVP[Sar][NMeT]; ester I:1-I:C, II:1-II:C; linker I:N-II:N via Actinocin(9to1); configuration not given here)
inactive: [1] 19.4% | [2] -21% | [3] -3.3% | [4] 31.3% | [5] -5.3% | [6] -52.5%

C(=C\C(SCc1ccccc1)SCc1ccccc1)/c1ccccc1
inactive: [1] -43% | [2] -60% | [3] -27.8% | [4] 3.55% | [5] -7.2% | [6] -35.6%

CC(=O)N(C(=O)CC(=O)N/N=C\c1ccc(Br)c(N(CCC#N)CCC#N)c1)c1ccc(Cl)cc1
inactive: [1] 7.7% | [2] 0.6% | [3] 8.1% | [4] -7.8% | [5] 6.2% | [6] -3.35%

Cc1cccc(C)c1NC(=O)CCC(=O)CC(=O)C(C)C
inactive: [1] -2.6% | [2] -4.85% | [3] -6.2% | [4] 2.55% | [5] 7.25% | [6] -13.1%

C(=N\c1nnc2ccccn12)/c1ccccc1
inactive: [1] 0.2% | [2] -6.8% | [3] -21.7% | [4] -9.6% | [5] -13.7% | [6] -28.3%

O=C(c1ccccc1)N1OCCC1Nc1ccc(Br)cc1 (stereo not given)
inactive: [1] -9.85% | [2] -7.45% | [3] -3.95% | [4] 13.6% | [5] -15% | [6] 3.65%

O=C(NCc1ccccc1)NCc1ccccc1
inactive: [1] -25.5% | [2] -0.65% | [3] -2.5% | [4] -13.8% | [5] -18.4% | [6] -4.5%

O=C(O)c1ccc(-c2ccc(O)cc2)cc1
inactive: [1] 10.8% | [2] 5.85% | [3] 2% | [4] -34% | [5] -6.7% | [6] 9.4%
